According to the supplement of paper PMC7411054:
Where a name gives a salt, the structure may show the parent alone.

Assays:
Assay in all cases: phenotypically active (imaging signature differs from DMSO and reproducible) at any of 0.3-9 uM (binary (1 = active, 0 = inactive)); higher = active
Conditions in all cases: treatment time: 24 h
[1] = system: A549-ACTB-RAB5A
How it was run: (§1)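 Two criteria together defined phenotypic activity: deviation and reproducibility. Deviation meant ≥3 of 4 wells beyond the 95th percentile of Euclidean distances in solvent control wells, and reproducibility meant a median replicate Pearson correlation above the 95th percentile of non-replicates. Wells had been treated for 24 h at 0.3, 1, 3 or 9 µM in fifteen gene-edited A549, HepG2 and WPMY1 reporter lines before live imaging.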

[2] = system: A549-CANX-COX4
How it was run: as §1

[3] = system: A549-GM130-SQSTM1
How it was run: as §1

[4] = system: A549-TP53BP1-CLTA
How it was run: as §1

[5] = system: A549-TUBA1B-RELA
How it was run: as §1

[6] = system: HepG2-ACTB-RAB5A
How it was run: as §1

[7] = system: HepG2-CANX-COX4
How it was run: as §1

[8] = system: HepG2-GM130-SQSTM1
How it was run: as §1

[9] = system: HepG2-TP53BP1-CLTA
How it was run: as §1

[10] = system: HepG2-TUBA1B-RELA
How it was run: as §1

[11] = system: WPMY1-ACTB-RAB5A
How it was run: as §1

[12] = system: WPMY1-CANX-COX4
How it was run: as §1

[13] = system: WPMY1-GM130-SQSTM1
How it was run: as §1

[14] = system: WPMY1-TP53BP1-CLTA
How it was run: as §1

[15] = system: WPMY1-TUBA1B-RELA
How it was run: as §1

Measured: phenotypically active

Cc1[nH]c2ccccc2c1CCNC(=O)c1ccccc1F
inactive: [1] 0 | [2] 0 | [3] 0 | [4] 0 | [5] 0 | [6] 0 | [7] 0 | [8] 0 | [9] 0 | [10] 0 | [11] 0 | [12] 0 | [13] 0 | [14] 0 | [15] 0

O=S(=O)(NCCSSCCNS(=O)(=O)c1cc(Cl)ccc1Cl)c1cc(Cl)ccc1Cl
inactive: [1] 0 | [2] 0 | [3] 0 | [4] 0 | [5] 0 | [6] 0 | [7] 0 | [8] 0 | [9] 0 | [10] 0 | [11] 0 | [12] 0 | [13] 0 | [14] 0 | [15] 0

C#CCN(C)Cc1ccccc1 [pargyline]
inactive: [1] 0 | [2] 0 | [3] 0 | [4] 0 | [5] 0 | [6] 0 | [7] 0 | [8] 0 | [9] 0 | [10] 0 | [11] 0 | [12] 0 | [13] 0 | [14] 0 | [15] 0

COc1cc(C#N)ccc1S(=O)(=O)Nc1ccc2c(c1)cc(C)c(=O)n2C
inactive: [1] 0 | [2] 0 | [3] 0 | [4] 0 | [5] 0 | [6] 0 | [7] 0 | [8] 0 | [9] 0 | [10] 0 | [11] 0 | [12] 0 | [13] 0 | [14] 0 | [15] 0

O=C(O)c1cccc(C(=O)O)n1 [2,6-Pyridinedicarboxylic Acid]
inactive: [1] 0 | [2] 0 | [3] 0 | [4] 0 | [5] 0 | [6] 0 | [7] 0 | [8] 0 | [9] 0 | [10] 0 | [11] 0 | [12] 0 | [13] 0 | [14] 0 | [15] 0

CN(C)CCC[C@@]1(c2ccc(F)cc2)OCc2cc(C#N)ccc21 [escitalopram]
inactive: [1] 0 | [2] 0 | [3] 0 | [4] 0 | [5] 0 | [6] 0 | [7] 0 | [8] 0 | [9] 0 | [10] 0 | [11] 0 | [12] 0 | [13] 0 | [14] 0 | [15] 0

CCCCC(=O)N(Cc1ccc(-c2ccccc2-c2nnn[nH]2)cc1)[C@H](C(=O)O)C(C)C [valsartan]
inactive: [1] 0 | [2] 0 | [3] 0 | [4] 0 | [5] 0 | [6] 0 | [7] 0 | [8] 0 | [9] 0 | [10] 0 | [11] 0 | [12] 0 | [13] 0 | [14] 0 | [15] 0

O=C(O)C(CO)c1ccccc1 (stereo not given) [Tropic acid]
inactive: [1] 0 | [2] 0 | [3] 0 | [4] 0 | [5] 0 | [6] 0 | [7] 0 | [8] 0 | [9] 0 | [10] 0 | [11] 0 | [12] 0 | [13] 0 | [14] 0 | [15] 0

Cc1cc(/N=N/c2cc(S(=O)(=O)O)c(C)cc2C)c(N)cc1O [Ischemin sodium salt]
inactive: [1] 0 | [2] 0 | [3] 0 | [4] 0 | [5] 0 | [6] 0 | [7] 0 | [8] 0 | [9] 0 | [10] 0 | [11] 0 | [12] 0 | [13] 0 | [14] 0 | [15] 0

CC(C(=O)O)c1cccc(C(=O)c2ccccc2)c1 (stereo not given) [ketoprofen]
inactive: [1] 0 | [2] 0 | [3] 0 | [4] 0 | [5] 0 | [6] 0 | [7] 0 | [8] 0 | [9] 0 | [10] 0 | [11] 0 | [12] 0 | [13] 0 | [14] 0 | [15] 0

Cc1nc2c(O)cccc2c(=O)[nH]1
inactive: [1] 0 | [2] 0 | [3] 0 | [4] 0 | [5] 0 | [6] 0 | [7] 0 | [8] 0 | [9] 0 | [10] 0 | [11] 0 | [12] 0 | [13] 0 | [14] 0 | [15] 0

CC(C)(C)NS(=O)(=O)c1cncc(-c2cc(F)c3nc(N)nn3c2)c1
inactive: [1] 0 | [2] 0 | [3] 0 | [4] 0 | [5] 0 | [6] 0 | [7] 0 | [8] 0 | [9] 0 | [10] 0 | [11] 0 | [12] 0 | [13] 0 | [14] 0 | [15] 0

O=C(O)CCc1ccccc1 [Hydrocinnamic acid]
inactive: [1] 0 | [2] 0 | [3] 0 | [4] 0 | [5] 0 | [6] 0 | [7] 0 | [8] 0 | [9] 0 | [10] 0 | [11] 0 | [12] 0 | [13] 0 | [14] 0 | [15] 0

COc1ccc(Cl)cc1C(=O)NCCc1ccc(S(=O)(=O)NC(=O)NC2CCCCC2)cc1 [glyburide]
inactive: [1] 0 | [2] 0 | [3] 0 | [4] 0 | [5] 0 | [6] 0 | [7] 0 | [8] 0 | [9] 0 | [10] 0 | [11] 0 | [12] 0 | [13] 0 | [14] 0 | [15] 0

COc1ccccc1OCC(O)CN1CCN(CC(=O)Nc2c(C)cccc2C)CC1 (stereo not given) [ranolazine]
inactive: [1] 0 | [2] 0 | [3] 0 | [4] 0 | [5] 0 | [6] 0 | [7] 0 | [8] 0 | [9] 0 | [10] 0 | [11] 0 | [12] 0 | [13] 0 | [14] 0 | [15] 0

CCCC(=O)O [Sodium butyrate]
inactive: [1] 0 | [2] 0 | [3] 0 | [4] 0 | [5] 0 | [6] 0 | [7] 0 | [8] 0 | [9] 0 | [10] 0 | [11] 0 | [12] 0 | [13] 0 | [14] 0 | [15] 0

O=c1oc2c(O)c(O)cc3c(=O)oc4c(O)c(O)cc1c4c23 [Ellagic acid]
inactive: [1] 0 | [2] 0 | [3] 0 | [4] 0 | [5] 0 | [6] 0 | [7] 0 | [8] 0 | [9] 0 | [10] 0 | [11] 0 | [12] 0 | [13] 0 | [14] 0 | [15] 0

Cc1cc(-c2ccc(/C=C3\S/C(=N\c4ccc(Cl)c(C(=O)O)c4)NC3=O)o2)c([N+](=O)[O-])cc1C
inactive: [1] 0 | [2] 0 | [3] 0 | [4] 0 | [5] 0 | [6] 0 | [7] 0 | [8] 0 | [9] 0 | [10] 0 | [11] 0 | [12] 0 | [13] 0 | [14] 0 | [15] 0

COc1c(OC2OC(CO)[C@@H](O)[C@H](O)[C@H]2O)cc2c(c1OC)-c1ccc(OC)c(=O)cc1[C@@H](NC(C)=O)CC2 (stereo not given in full) [Colchicoside]
inactive: [1] 0 | [2] 0 | [3] 0 | [4] 0 | [5] 0 | [6] 0 | [7] 0 | [8] 0 | [9] 0 | [10] 0 | [11] 0 | [12] 0 | [13] 0 | [14] 0 | [15] 0

CC(=O)N1CCN(C)CC1 [1-Acetyl-4-methylpiperazine hydrochloride]
inactive: [1] 0 | [2] 0 | [3] 0 | [4] 0 | [5] 0 | [6] 0 | [7] 0 | [8] 0 | [9] 0 | [10] 0 | [11] 0 | [12] 0 | [13] 0 | [14] 0 | [15] 0

Nc1ncnc2c1cnn2-c1ccccc1
inactive: [1] 0 | [2] 0 | [3] 0 | [4] 0 | [5] 0 | [6] 0 | [7] 0 | [8] 0 | [9] 0 | [10] 0 | [11] 0 | [12] 0 | [13] 0 | [14] 0 | [15] 0

CC(C)(C#N)c1cc(Cn2cncn2)cc(C(C)(C)C#N)c1 [Anastrozole]
inactive: [1] 0 | [2] 0 | [3] 0 | [4] 0 | [5] 0 | [6] 0 | [7] 0 | [8] 0 | [9] 0 | [10] 0 | [11] 0 | [12] 0 | [13] 0 | [14] 0 | [15] 0

CCCCCCCCCCCCCCCC(=O)C(F)(F)F
inactive: [1] 0 | [2] 0 | [3] 0 | [4] 0 | [5] 0 | [6] 0 | [7] 0 | [8] 0 | [9] 0 | [10] 0 | [11] 0 | [12] 0 | [13] 0 | [14] 0 | [15] 0

Cc1nc(=O)c2c([nH]1)CCSC2
inactive: [1] 0 | [2] 0 | [3] 0 | [4] 0 | [5] 0 | [6] 0 | [7] 0 | [8] 0 | [9] 0 | [10] 0 | [11] 0 | [12] 0 | [13] 0 | [14] 0 | [15] 0

Cc1c(OCC(F)(F)F)ccnc1CS(=O)c1nc2ccccc2[nH]1 (stereo not given) [lansoprazole]
inactive: [1] 0 | [2] 0 | [3] 0 | [4] 0 | [5] 0 | [6] 0 | [7] 0 | [8] 0 | [9] 0 | [10] 0 | [11] 0 | [12] 0 | [13] 0 | [14] 0 | [15] 0

CCc1nn(CCCN2CCN(c3cccc(Cl)c3)CC2)c(=O)n1CCOc1ccccc1 [nefazodone]
inactive: [1] 0 | [2] 0 | [3] 0 | [4] 0 | [5] 0 | [6] 0 | [7] 0 | [8] 0 | [9] 0 | [10] 0 | [11] 0 | [12] 0 | [13] 0 | [14] 0 | [15] 0
